Bioassay records as filed in PubChem.
Tg IFNy HTS: blocks Toxoplasma gondii growth in the presence of IFN-gamma; Toxoplasma gondii growth in IFN-gamma-treated host cells; active compounds read low; activity change, negative = inhibition, % (no concentration beside the values); 69,000 compounds, 3.8% hits; AID 1259416; in the data active = activity change below about -70%, passing the limit was not always enough;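 also: host cells are HeLa cells infected with Toxoplasma gondii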
Numbers without * were called inactive; i = inactive; ! = not confirmed by another sample. Shown is part of a subset that was picked to be rich in hits.

SMILES | Tg IFNy HTS
O=C(Cc1cccs1)N1CCC2(CC1)Nc1ccccc1-n1cccc12 | 4
Cc1ccc(F)c(NC(=O)Nc2ccc(-c3cccc4[nH]nc(N)c34)cc2)c1 | -75*
CSc1cccc(NC(=O)CN2C(=O)CCc3cc(S(=O)(=O)N4CCCCC4C)ccc32)c1 (centres undefined) | -86*
Cn1ccc2cc(S(=O)(=O)N3CCC(C(=O)N4CCN(c5ccccn5)CC4)CC3)ccc21 | 50
COCC1c2nnn(CC3CC3)c2CCN1CC1CCOCC1 (centres undefined) | 3
O=C(CCCN1C(=O)c2cccc3cccc(c23)C1=O)OCc1ccc2c(c1)OCO2 | -1
COCCn1c(C(=O)NCCCN2CCOCC2)cc2c1c1ccccc1n2C | 0
CN(C)C(=O)N1CCN(c2ccc3ccc(C(=O)NCCc4ccccc4)cn23)CC1 | -3
CCOC(=O)c1ccc(NC(=O)CSc2nnc(CNc3ccc(F)cc3)o2)cc1 | -100*
O=C1CC(c2cccc(Br)c2)c2cc3c(cc2N1)CCC3 (centres undefined) | -83*
CO[C@@H]1CN(C)C(=O)c2cc(NC(=O)c3cccc(F)c3)ccc2OC[C@@H](C)N(C)C[C@@H]1C | -75*
COc1ccc(CNc2n[nH]c(=S)s2)cc1 | 408
Cc1ccc(C2=NC3(CCN(Cc4cc(C)ccc4C)CC3)NC2=O)cc1 | -16
COCCC(=O)N1C[C@@H]2c3nc(NCC4CC4)ncc3CS(=O)(=O)[C@H]2C1 | -8
CC(C)CC(=O)N1CC[C@H]2CN(C)S(=O)(=O)[C@@H]2CC1 | -14
CC(C)CN1C(=O)CCc2cc(NS(=O)(=O)c3ccccc3)ccc21 | -50
COc1ccccc1-c1nc(CN(C)S(=O)(=O)c2ccc(C)cc2C)c(C)o1 | -104*
CN1CCCN(CC(=O)NC[C@H]2CC[C@@H]3C[C@H]2C3(C)C)CC1 | 11
COc1cc2c(cc1OC)C(Cc1ccc(O)cc1)N(C)CC2 (centres undefined) | 6
Cc1onc(C(=O)O)c1Cn1ccnc1C | -7
Cc1nc(-c2ccc(Cl)cc2)sc1CCNC(=O)COc1ccccc1F | 17
Cc1cnn(Cc2nc(-c3ccc(NC(=O)c4ccc(C)c(F)c4)cc3)oc2C)c1 | -13
COc1cccc(-c2ccc3c(c2)O[C@@H](CN(C)Cc2cccnc2)[C@H](C)CN([C@@H](C)CO)S3(=O)=O)c1 | -95*
Cc1ccc(CN2CCCC3(COCCN(c4cnccn4)C3)C2)s1 (centres undefined) | -94*
Cc1cccc(C)c1OCCCN(C)C(=O)c1c(C)nc2ncccn12 | 0
SMILES | Tg IFNy HTS
Cn1nc(C(F)(F)F)c(-c2ccc(Br)cc2)c1NC(=O)C1CCC1C(=O)O (centres undefined) | -10
Cc1nc2ccc(Cl)cn2c1C(=O)NCC1(c2ccccc2F)CCOCC1 | 3
C/C=C/c1ccc(C2[C@@H]3CN(C(=O)Nc4ccccc4F)C[C@H]2N3)cc1 (some centres undefined) | -33
CC(=O)N1C(Cn2cccn2)CC2CN(S(C)(=O)=O)CCC21 (centres undefined) | 3
O=C(CSc1n[nH]c(=O)n1-c1ccc(Cl)cc1)N1CCC(C(F)(F)F)CC1 | 23
COCCN1CCC2C1CCC(=O)N2CCN1CCCC1 (centres undefined) | 0
COc1ccc(-c2nc3c(s2)CN(C(=O)Nc2cc(C)ccc2C)CC3)cc1OC | 21
O=C(c1cccnc1)N1CCc2c([nH]c3ccccc23)C1c1ccc(Cl)cc1 (centres undefined) | -114*
O=C(NCCc1csc(-c2cccc(F)c2)n1)c1cccc(F)c1 | -59
COc1ccc(S(=O)(=O)N2CC3CCC2C3Oc2cccnc2)cc1 (centres undefined) | -4
Cc1ccccc1-c1nc(CN2CCN(C(=O)Nc3ccccc3)CC2)c(C)o1 | 1
CCN1C(=O)CCc2cc(NC(=O)Cc3ccc(OC)cc3Cl)ccc21 | 65
CN(CCOc1ccc(CC(Nc2ccccc2C(=O)c2ccccc2)C(=O)O)cc1)c1ccccn1 (centres undefined) | 7
Cc1nc(CNC(=O)c2ccc(F)c(-n3cccn3)c2)no1 | 16
O=C(c1ccc[nH]1)N1CCCn2nnc(COCC3CC3)c2C1 | -37
CCOc1ccc(C2c3[nH]c4ccccc4c3CCN2C(=O)c2ccc(OC)cc2)cc1 (centres undefined) | -76
CNC(=S)Sc1ccc(F)cc1F | 38
O=C(c1ccc(OC2CCN(Cc3ccccn3)CC2)cc1)N1CCc2ccccc2C1 | -3
Cc1ccc2oc(=O)n(CC(=O)NCC3CCN(C(C)C)CC3)c2c1 | 5
Cc1nn(C(=O)c2ccccc2)c2c1C(=O)CC(C)(C)C2 | -30
C[C@@H]1CN([C@H](C)CO)C(=O)CCCn2nncc2CO[C@H]1CN(C)Cc1cccc2c1OCCCO2 | -88*
CN1C(=O)c2cc(NC(=O)Cc3cccs3)ccc2OC[C@@H]2O[C@H](CC(=O)NCC3CCCCC3)CC[C@H]21 | -11
Cc1oc(-c2ccc(NC(=O)c3ccccc3)cc2)nc1Cn1cccn1 | 20
Cc1nc2n(n1)CCN(C(=O)c1ccc(S(=O)(=O)N3CCOCC3)cc1)C2 | -1
CN(C)C(=O)CCCn1cnc(-c2ccccc2)c1-c1cc2ccccc2[nH]1 | -6
SMILES | Tg IFNy HTS
NC(=NCCCCCCN=C(N)/N=C(\N)Nc1ccc(Cl)cc1)/N=C(\N)Nc1ccc(Cl)cc1 | -82*
CN1CC2(CCCN(C(=O)c3ccc(Cn4ccnc4)o3)CC2)OC1=O (centres undefined) | 2
CN(C)C(=O)c1ccc2ncnc(N3CCCCC3)c2c1 | -19
COCCCN1C(=O)N(Cc2ccccn2)C(=O)C12CCN(Cc1ccc(SC)cc1)CC2 | -7
O=C(NC(=O)c1csc(-c2ccc(C(F)(F)F)cc2Cl)n1)Nc1ccc(F)cc1 | -98*
CCCNC(=O)c1ccc2ccc(N3CCN(C(=O)N(C)C)CC3)n2c1 | -1
CC1(C)CC[C@]2(C(=O)O)CC[C@]3(C)C(=CC[C@@H]4[C@@]5(C)CC[C@H](O)C(C)(C)[C@@H]5CC[C@]43C)[C@@H]2C1 | -72*!
Cc1ccc(CN(C(=O)c2ccc3c(c2)ncn3CCO)C2CCCC2)s1 | -7
CCOc1ccccc1-c1ccccc1NC(=O)c1ccc(-n2nc(C)cc2C)cc1 | -101*
O=C(CSc1nc2ccccc2n1Cc1ccccc1)Nc1ccccn1 | -6
CCCC(=O)N1CCc2c([nH]c3ccccc23)C1c1ccc(C)cc1 (centres undefined) | -49
Cc1nc2c(c(=O)[nH]1)CCN(Cc1cccn1Cc1ccccc1F)C2 | 15
Cc1cc(NC(=O)c2c(O)c3cccnc3n(-c3ccccc3)c2=O)ccc1F | -28
CNc1cc2c(Nc3cccc(Br)c3)ncnc2cn1 | -16
Cc1cccc(NC(=O)CN2C(=O)CCc3cc(S(=O)(=O)N4CCCCC4)ccc32)c1 | 1
CN1CCN([C@@H]2CCN(c3nccc(N)n3)C[C@H]2O)CC1 | -53
CC(C)(C)c1ccc(S(=O)(=O)N2CCC[C@@H]2C(=O)NCCc2csc(-c3ccccc3)n2)cc1 | -61
CN(C)C(=O)c1cccc(-c2ccc(C3[C@@H]4CN(Cc5ccccc5F)C[C@H]3N4)cc2)c1 (some centres undefined) | -6
O=C(O)c1ccc(S(=O)(=O)c2ccc3c(c2)C(=O)N(C2CCCCC2)C3=O)cc1 | 2
CCOc1ncccc1-c1cccc(-c2noc(C)n2)c1 | -46
CCCCN(CC)C(=O)c1ccc(-c2nc(CN3CCN(c4ccccc4)CC3)c(C)o2)cc1 | -69
COc1cccc(C#Cc2ccc3c(c2)O[C@H](CN(C)C(=O)CN2CCOCC2)[C@@H](C)CN([C@@H](C)CO)S3(=O)=O)c1 | -50
CN1C(=O)c2cc(NC(=O)NCc3ccccc3)ccc2OC[C@@H]2O[C@H](CC(=O)NCC3CCCCC3)CC[C@@H]21 | -87*
